Reference: publication PMC5540273 (PLoS ONE, 2017)
Where “and” joins values, the source holds several entries; their conditions need not be identical. Identical values can stand only once. Like-named read-outs stand apart in the source and are kept apart here.

How the values were obtained:
ERN1 = conditions: concentration: 1 μM, replicates: in singlicate, n = 1
FAK = test system: T1, FAK; conditions: concentration: 1 μM, replicates: in singlicate; n = 1
T1 construct: gene PTK2

FER = conditions: concentration: 1 μM, replicates: in singlicate, n = 1
FES = conditions: concentration: 1 μM, replicates: in singlicate, n = 1
FGFR1 = conditions: concentration: 1 μM, replicates: in singlicate, n = 1
FGFR2 = conditions: concentration: 1 μM, replicates: in singlicate; n = 1
FGFR3 = conditions: concentration: 1 μM, replicates: in singlicate, n = 1
FGFR4 = conditions: concentration: 1 μM, replicates: in singlicate, n = 1
FGR = conditions: concentration: 1 μM, replicates: in singlicate, n = 1
FLT1 = conditions: concentration: 1 μM, replicates: in singlicate, n = 1
FLT3-autoinhibited = conditions: concentration: 1 μM, replicates: in singlicate; n = 1
FLT3 = conditions: concentration: 1 μM, replicates: in singlicate, n = 1
FLT4 = conditions: concentration: 1 μM, replicates: in singlicate, n = 1
FRK = conditions: concentration: 1 μM, replicates: in singlicate, n = 1
FYN = conditions: concentration: 1 μM, replicates: in singlicate, n = 1
GAK = conditions: concentration: 1 μM, replicates: in singlicate, n = 1
GCN2(Kin.Dom.2,S808G) = test system: T2, GCN2(Kin.Dom.2,S808G); conditions: concentration: 1 μM, replicates: in singlicate, n = 1
T2 construct: gene EIF2AK4

GRK1 = conditions: concentration: 1 μM, replicates: in singlicate; n = 1
GRK2 = test system: T3, GRK2; conditions: concentration: 1 μM, replicates: in singlicate, n = 1
T3 construct: gene ADRBK1

GRK3 = test system: T4, GRK3; conditions: concentration: 1 μM, replicates: in singlicate, n = 1
T4 construct: gene ADRBK2
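Further: KINOMEscan kinase panel screen.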

In the case of CC(C)(C)n1cnc2c(N)ncnc21 [SKF-97359], the “%Inh” value (ERN1) is reported as 0%, the “%Inh” value (FAK) is reported as 0% and the “%Inh” value (FER) is reported as 45%. For the same compound, the “%Inh” value (FES) was 0%, the “%Inh” value (FGFR1) was 0% and the “%Inh” value (FGFR2) was 0%. The “%Inh” value (FGFR3) was 0%, the “%Inh” value (FGFR4) was 0% and the “%Inh” value (FGR) was 8%. The “%Inh” value (FLT1) was 7%, the “%Inh” value (FLT3-autoinhibited) was 0% and the “%Inh” value (FLT3) was 19%. For the same compound, the “%Inh” value (FLT4) was 0%, the “%Inh” value (FRK) was 0% and the “%Inh” value (FYN) was 0%. For the same compound, the “%Inh” value (GAK) was 0%, the “%Inh” value (GCN2(Kin.Dom.2,S808G)) was 29% and the “%Inh” value (GRK1) was 0%. The “%Inh” value (GRK2) was 39% and the “%Inh” value (GRK3) was 24%.
In the case of CC(C)(CN)c1nc(-c2ccc(Cl)c(O)c2)c(-c2ccncc2)[nH]1.O=C(O)C(F)(F)F [SB-477794], the “%Inh” value (ERN1; 1 µM) is reported as 1% and 22%, the “%Inh” value (FAK) is reported as 0% and the “%Inh” value (FER; 1 µM) is reported as 12% and 31%. The “%Inh” value (FES; 1 µM) was 0% and 22%, the “%Inh” value (FGFR1; 1 µM) was 24% and 54% and the “%Inh” value (FGFR2) was 0%. The “%Inh” value (FGFR3; 1 µM) was 8% and 33%, the “%Inh” value (FGFR4; 1 µM) was 18% and 0% and the “%Inh” value (FGR; 1 µM) was 95.3% and 94.8%. For the same compound, the “%Inh” value (FLT1; 1 µM) was 82% and 80%, the “%Inh” value (FLT3-autoinhibited) was 0% and the “%Inh” value (FLT3; 1 µM) was 0% and 29%. For the same compound, the “%Inh” value (FLT4; 1 µM) was 78% and 74%, the “%Inh” value (FRK; 1 µM) was 99.5% and 99.1% and the “%Inh” value (FYN; 1 µM) was 97.3% and 96.8%. The “%Inh” value (GAK; 1 µM) was 71% and 56%, the “%Inh” value (GCN2(Kin.Dom.2,S808G); 1 µM) was 14% and 0% and the “%Inh” value (GRK1) was 0%. The “%Inh” value (GRK2; 1 µM) was 0% and 26% and the “%Inh” value (GRK3; 1 µM) was 65% and 0%.
In the case of Cn1ccc2ncnc(Oc3ccc(NC(=O)Nc4ccncc4)c(Cl)c3)c21, the “%Inh” value (ERN1) is reported as 0%, the “%Inh” value (FAK) is reported as 0% and the “%Inh” value (FER) is reported as 0%. The “%Inh” value (FES) was 0%, the “%Inh” value (FGFR1) was 0% and the “%Inh” value (FGFR2) was 0%. For the same compound, the “%Inh” value (FGFR3) was 0%, the “%Inh” value (FGFR4) was 0% and the “%Inh” value (FGR) was 5%. For the same compound, the “%Inh” value (FLT1) was 0%, the “%Inh” value (FLT3-autoinhibited) was 0% and the “%Inh” value (FLT3) was 0%. The “%Inh” value (FLT4) was 0%, the “%Inh” value (FRK) was 0% and the “%Inh” value (FYN) was 0%. For the same compound, the “%Inh” value (GAK) was 0%, the “%Inh” value (GCN2(Kin.Dom.2,S808G)) was 11% and the “%Inh” value (GRK1) was 7%. The “%Inh” value (GRK2) was 0% and the “%Inh” value (GRK3) was 0%.
Nc1nc(-c2ccc3c(N)n[nH]c3c2)cc(N2CCCC2)n1 [GSK2227430] was tested, and the “%Inh” value (ERN1) was 0%, the “%Inh” value (FAK) was 0% and the “%Inh” value (FER) was 0%. For the same compound, the “%Inh” value (FES) was 1%, the “%Inh” value (FGFR1) was 0% and the “%Inh” value (FGFR2) was 38%. The “%Inh” value (FGFR3) was 0%, the “%Inh” value (FGFR4) was 0% and the “%Inh” value (FGR) was 20%. The “%Inh” value (FLT1) was 14%, the “%Inh” value (FLT3-autoinhibited) was 0% and the “%Inh” value (FLT3) was 0%. For the same compound, the “%Inh” value (FLT4) was 0%, the “%Inh” value (FRK) was 0% and the “%Inh” value (FYN) was 0%. The “%Inh” value (GAK) was 0%, the “%Inh” value (GCN2(Kin.Dom.2,S808G)) was 0% and the “%Inh” value (GRK1) was 0%. For the same compound, the “%Inh” value (GRK2) was 0% and the “%Inh” value (GRK3) was 0%.
With C[C@@H](Oc1cc(-n2cnc3ccc(NC(=O)NC(C)(C)C)cc32)sc1C(N)=O)c1ccccc1Cl [GSK346294] the “%Inh” value (ERN1) was 13%, the “%Inh” value (FAK) was 0% and the “%Inh” value (FER) was 43%. The “%Inh” value (FES) was 0%, the “%Inh” value (FGFR1) was 13% and the “%Inh” value (FGFR2) was 0%. For the same compound, the “%Inh” value (FGFR3) was 30%, the “%Inh” value (FGFR4) was 14% and the “%Inh” value (FGR) was 8%. The “%Inh” value (FLT1) was 46%, the “%Inh” value (FLT3-autoinhibited) was 0% and the “%Inh” value (FLT3) was 0%. For the same compound, the “%Inh” value (FLT4) was 1%, the “%Inh” value (FRK) was 10% and the “%Inh” value (FYN) was 6%. For the same compound, the “%Inh” value (GAK) was 0%, the “%Inh” value (GCN2(Kin.Dom.2,S808G)) was 0% and the “%Inh” value (GRK1) was 0%. The “%Inh” value (GRK2) was 0% and the “%Inh” value (GRK3) was 34%.
c1ccc(-c2n[nH]cc2-c2ccnc3ccccc23)nc1 [GW271431] was tested, and the “%Inh” value (ERN1) was 0%, the “%Inh” value (FAK) was 0% and the “%Inh” value (FER) was 31%. For the same compound, the “%Inh” value (FES) was 0%, the “%Inh” value (FGFR1) was 6% and the “%Inh” value (FGFR2) was 0%. The “%Inh” value (FGFR3) was 13%, the “%Inh” value (FGFR4) was 11% and the “%Inh” value (FGR) was 26%. The “%Inh” value (FLT1) was 47%, the “%Inh” value (FLT3-autoinhibited) was 5% and the “%Inh” value (FLT3) was 3%. For the same compound, the “%Inh” value (FLT4) was 25%, the “%Inh” value (FRK) was 10% and the “%Inh” value (FYN) was 43%. The “%Inh” value (GAK) was 79%, the “%Inh” value (GCN2(Kin.Dom.2,S808G)) was 3% and the “%Inh” value (GRK1) was 0%. For the same compound, the “%Inh” value (GRK2) was 0% and the “%Inh” value (GRK3) was 34%.
With CCn1cnc2c(N)ncnc21 [GW345098] the “%Inh” value (ERN1) was 25%, the “%Inh” value (FAK) was 7% and the “%Inh” value (FER) was 0%. For the same compound, the “%Inh” value (FES) was 14%, the “%Inh” value (FGFR1) was 0% and the “%Inh” value (FGFR2) was 7%. For the same compound, the “%Inh” value (FGFR3) was 0%, the “%Inh” value (FGFR4) was 0% and the “%Inh” value (FGR) was 12%. For the same compound, the “%Inh” value (FLT1) was 9%, the “%Inh” value (FLT3-autoinhibited) was 0% and the “%Inh” value (FLT3) was 13%. For the same compound, the “%Inh” value (FLT4) was 13%, the “%Inh” value (FRK) was 10% and the “%Inh” value (FYN) was 15%. For the same compound, the “%Inh” value (GAK) was 0%, the “%Inh” value (GCN2(Kin.Dom.2,S808G)) was 6% and the “%Inh” value (GRK1) was 0%. For the same compound, the “%Inh” value (GRK2) was 0% and the “%Inh” value (GRK3) was 0%.
With Cc1c2ccc(N(C)c3ccnc(Nc4cccc(S(N)(=O)=O)c4)n3)cc2nn1Cc1ccccc1.Cl.Cl [GW787226] the “%Inh” value (ERN1) was 0%, the “%Inh” value (FAK) was 0% and the “%Inh” value (FER) was 63%. The “%Inh” value (FES) was 36%, the “%Inh” value (FGFR1) was 65% and the “%Inh” value (FGFR2) was 85%. For the same compound, the “%Inh” value (FGFR3) was 59%, the “%Inh” value (FGFR4) was 19% and the “%Inh” value (FGR) was 57%. The “%Inh” value (FLT1) was 98.9%, the “%Inh” value (FLT3-autoinhibited) was 29% and the “%Inh” value (FLT3) was 98.5%. The “%Inh” value (FLT4) was 99.9%, the “%Inh” value (FRK) was 65% and the “%Inh” value (FYN) was 75%. The “%Inh” value (GAK) was 0%, the “%Inh” value (GCN2(Kin.Dom.2,S808G)) was 62% and the “%Inh” value (GRK1) was 0%. For the same compound, the “%Inh” value (GRK2) was 0% and the “%Inh” value (GRK3) was 0%.
Cc1ccc(C(=O)NCC(N)=O)cc1-n1c(C)cc(OCc2ccc(F)cc2F)c(Br)c1=O was tested, and the “%Inh” value (ERN1) was 0%, the “%Inh” value (FAK) was 7% and the “%Inh” value (FER) was 6%. The “%Inh” value (FES) was 23%, the “%Inh” value (FGFR1) was 51% and the “%Inh” value (FGFR2) was 32%. For the same compound, the “%Inh” value (FGFR3) was 21%, the “%Inh” value (FGFR4) was 19% and the “%Inh” value (FGR) was 25%. The “%Inh” value (FLT1) was 0%, the “%Inh” value (FLT3-autoinhibited) was 0% and the “%Inh” value (FLT3) was 13%. The “%Inh” value (FLT4) was 0%, the “%Inh” value (FRK) was 25% and the “%Inh” value (FYN) was 20%. The “%Inh” value (GAK) was 6%, the “%Inh” value (GCN2(Kin.Dom.2,S808G)) was 0% and the “%Inh” value (GRK1) was 20%. For the same compound, the “%Inh” value (GRK2) was 0% and the “%Inh” value (GRK3) was 0%.
